These results are taken from PubChem BioAssay (Tox21).

Molecules are shown by their SMILES. Unmarked numbers belong to inactive results. The source made the active and inactive calls. Calls come from the whole dose curve; as a rule, active = well fitted curve in the direction sought with a large enough effect in the repeat runs; inconclusive = weak or mixed curves; inactive = flat fitted curve, though single readings scatter.
% is set by controls: 0 for no effect and ±100 for the full control effect.

This test in a line: qHTS assay to test for compound auto fluorescence at 535 nm (green) in HepG2 cells (AID 720675). The conditions noted are these: green autofluorescence 485/535 nm, 1 h; series mostly up to 91.3 µM; fluorescence, % of fluorescein control: at the top concentration. The source says:
National Center for Advancing Translational Sciences [NCATS]
NIH Chemical Genomics Center [NCGC]
U.S. Environmental Protection Agency [EPA]
National Institutes of Environmental Health Sciences [NIEHS]
National Toxicology Program [NTP]
U.S. Food and Drug Administration [FDA]
Compound auto fluorescence often interferes with screening of the compound library against various biological targets and signaling pathways. Some of these compounds may have fluorophoric properties. Such properties may interfere with the assay outputs resulting in false positives and/or negatives. To decrease such complications and ensure the compound activities are relevant in terms of biological response, the Tox21 10K compound library was screened for auto fluorescence.
From the fluorophores used as reporter signals in our screening assays, the auto fluorescence equivalencies of compounds against three fluorophores have been evaluated: Triamterene, Fluorescein and Rose Bengal sodium for blue, green and red fluorescence, respectively. The fluorescence intensities were measured using Excitation/Emission wavelengths at 405/460nm, 485/535nm and 540/590nm for blue, green and red labels, respectively. This assay includes the green fluorescence data.
Tox21 Assay Protocol Summary:
2,000 HepG2 cells in 5 uL of culture medium (MEM containing 10% FBS) per well were dispensed into black wall/clear bottom 1536-well plates using a Multidrop Combi Dispenser (ThermoFisher Scientific, Waltham, MA). The assay plates were incubated overnight at 37 C to allow cell attachment to the well bottom, followed by the transfer of 23 nL compound or DMSO vehicle by a pintool work station (Kalypsys , San Diego, CA). After the assay plates were incubated for 1 hr at 37 C and 5% CO2, fluorescence intensities in the assay plates were measured by an Envision (PerkinElmer, Shelton, CT) plate reader using three labels for measuring blue, green and red fluorescence at […] 460, 535 and 590 nm respectively.
On to `CCCCCCCCCCCCCCC(=O)O`, for which the “fluorescence, % of fluorescein control” value is 0.0803%.

As to `c1ccc(CCc2ccccc2)cc1`, the “fluorescence, % of fluorescein control” value was 0.0719%.

As to `CC[N+](C)(CC)CCOC(=O)C1c2ccccc2Oc2ccccc21`, the “fluorescence, % of fluorescein control” value was -0.0627% [at 46 µM].

For `CC(=O)O[C@@]12CO[C@@H]1C[C@H](O)[C@@]1(C)C(=O)[C@H](O)C3=C(C)[C@@H](OC(=O)[C@H](O)[C@@H](NC(=O)OC(C)(C)C)c4ccccc4)C[C@@](O)([C@@H](OC(=O)c4ccccc4)[C@H]21)C3(C)C`, the compound was called inactive.

For `Cc1c(N)c(=O)n(-c2ccccc2)n1C`, the fluorescence, % of fluorescein control was 0.0089% [at 18.6 µM].

As to `CC(C)(N)C#N`, the “fluorescence, % of fluorescein control” value is 0.104% [at 95.7 µM].

Regarding `[O-][n+]1cccc(CO)c1`, the “fluorescence, % of fluorescein control” value is -0.0052% [at 46 µM].

Regarding `CCOC(=O)c1ccccc1`, the “fluorescence, % of fluorescein control” value is -0.0329%.

Turning to `O=C(CO)[C@@H](O)[C@H](O)[C@H](O)CO`, the call was inactive.

With `CCCCCCCCCC[N+](C)(C)[O-]`, the “fluorescence, % of fluorescein control” value was -0.104%.

As to `CC(C)(C)C(=O)Oc1ccc(S(=O)(=O)Nc2ccccc2C(=O)NCC(=O)O)cc1`, the “fluorescence, % of fluorescein control” value is 0.111% [at 46 µM].

Regarding `CC12CCC(C(=O)C1=O)C2(C)C` (stereo not given), the “fluorescence, % of fluorescein control” value is -0.0544% [at 95.7 µM].

As to `CC[N+](CC)(CC)CCOc1cccc(OCC[N+](CC)(CC)CC)c1OCC[N+](CC)(CC)CC`, the “fluorescence, % of fluorescein control” value was 0.0227% [at 46 µM].

For `CCCCN1C=CN(C)C1`, the fluorescence, % of fluorescein control is -0.0563% [at 18.6 µM].

In the case of `CCC(=O)OCc1ccccc1`, the “fluorescence, % of fluorescein control” value was -0.159%.

With `C=C(C)C(=O)OCCOCCOCCOCCOC(=O)C(=C)C`, the “fluorescence, % of fluorescein control” value was -0.0043%.

As for `Cc1ccccc1N=C(N)N=C(N)N`, the “fluorescence, % of fluorescein control” value was -0.315%.

With `C[N+](C)(C)CCCCCCCCCC[N+](C)(C)C`, the “fluorescence, % of fluorescein control” value was 0.0107% [at 46 µM].

In the case of `CCCCCCC#CC(=O)OC`, the “fluorescence, % of fluorescein control” value is -0.0303%.

As to `NO`, the “fluorescence, % of fluorescein control” value was -0.0058% [at 95.7 µM].

For `CN1CCC(=C2c3ccccc3CCc3cccnc32)CC1`, the “fluorescence, % of fluorescein control” value is -0.0566% [at 46 µM].

For the compound `Cc1ccc(C(=O)Nc2ccc(S(=O)(=O)O)c3cc(S(=O)(=O)O)cc(S(=O)(=O)O)c23)cc1NC(=O)c1cccc(NC(=O)Nc2cccc(C(=O)Nc3cc(C(=O)Nc4ccc(S(=O)(=O)O)c5cc(S(=O)(=O)O)cc(S(=O)(=O)O)c45)ccc3C)c2)c1`, the “fluorescence, % of fluorescein control” value is 0.0014% [at 46 µM].

For the compound `CCOC(=O)C1=NOC(c2ccccc2)(c2ccccc2)C1`, the “fluorescence, % of fluorescein control” value is -0.135%.

In the case of `CC(C)C1CCC(O)CC1` (stereo not given), the “fluorescence, % of fluorescein control” value was -0.148%.

On to `CC(=O)N1C[C@H](O)C[C@H]1C(=O)O`, for which the “fluorescence, % of fluorescein control” value was -0.212% [at 46 µM].

For the compound `C[N+]1(C)[C@@H]2CC(OC(=O)[C@H](CO)c3ccccc3)C[C@H]1[C@@H]1O[C@@H]12` (stereo not given in full), the “fluorescence, % of fluorescein control” value is 0.0052% [at 46 µM].

Consider `Cc1nc2ccc(CN(C)c3ccc(C(=O)N[C@@H](CCC(=O)O)C(=O)O)s3)cc2c(=O)[nH]1`, for which the compound was classed as inactive.

Regarding `COc1ccnc(CS(=O)c2nc3cc(OC(F)F)ccc3[nH]2)c1OC` (stereo not given), the compound was classed as inactive.

Turning to `COc1cc(-c2ccc(=O)[nH]n2)ccc1OC(F)F`, the “fluorescence, % of fluorescein control” value is 0.0044% [at 46 µM].

Turning to `COc1cc2c(cc1OC)-c1cc3ccc(OC)c(OC)c3c[n+]1CC2`, the “fluorescence, % of fluorescein control” value was 0.174%.

Consider `C[C@@H]1C[C@H]2[C@@H]3C[C@H](F)C4=CC(=O)C(Cl)=C[C@]4(C)[C@@]3(F)[C@@H](O)C[C@]2(C)[C@@]1(O)C(=O)CO`, for which the “fluorescence, % of fluorescein control” value is 0.0415% [at 46 µM].

With `c1coc(CNc2ncnc3nc[nH]c23)c1`, the “fluorescence, % of fluorescein control” value is -0.0671%.

Regarding `CNC(=O)Nc1ccc(Cl)c(Cl)c1`, the “fluorescence, % of fluorescein control” value was 0.0855%.

For the compound `CCC1C(=O)OCC1Cc1cncn1C` (stereo not given), the “fluorescence, % of fluorescein control” value was 0.02% [at 46 µM].

In the case of `CCCCOC(=O)CCC(C)=O`, the “fluorescence, % of fluorescein control” value was -0.0356%.

For the compound `Nc1ccn([C@@H]2O[C@H](CO)[C@@H](O)C2O)c(=O)n1` (stereo not given in full), the result was inactive.

Turning to `c1ccc2sc(SN3CCOCC3)nc2c1`, the “fluorescence, % of fluorescein control” value was 0.246% [at 46 µM].

For the compound `Nc1ccn([C@@H]2O[C@H](CO)[C@@H](O)C2(F)F)c(=O)n1`, the “fluorescence, % of fluorescein control” value is -0.0926% [at 46 µM].

With `[Ca+2]`, the “fluorescence, % of fluorescein control” value was -0.179%.

For the compound `O=S(=O)(O)c1cccc2ccccc12`, the “fluorescence, % of fluorescein control” value was -0.0223%.
